Here are results for five compounds from PubChem BioAssay (EPA / NIEHS).

Active and inactive are the calls of the source. Rule for the calls: active = hit-call score of the fitted dose curve at least 0.9, where 1 is the maximum; inactive = score below 0.9.

Read-out in test [1]: Tissue Factor, F3 (gene 2152)
Kind of test: BSK_CASM3C_TissueFactor: BioMAP Diversity Plus: CASM3C Assay for Tissue Factor Biomarker Activity (AID 2283052).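 Note: cell surface tissue factor protein level read by ELISA.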 The settings on record: primary human coronary artery smooth muscle cells; actives raise or lower the signal.

Read-out in test [2]: Interferon-gamma inducible Protein 10 (IP10), CXCL10 (gene 3627)
In words: BSK_hDFCGF_IP10: BioMAP Diversity Plus: hDFCGF Assay for Interferon-gamma inducible Protein 10 (IP10) Biomarker Activity (AID 2283053). To be noted: primary human foreskin fibroblasts; actives raise or lower the signal. An outline of the steps:
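ELISA read-out of IP-10 (CXCL10) from primary human skin fibroblasts, 24 h after compound addition. Gain or loss of signal versus DMSO baseline, bidirectional curve fitting.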

Read-out in test [3]: Urokinase-type plasminogen activator receptor (uPAR), PLAUR (gene 5329)
Kind of test: BSK_CASM3C_uPAR: BioMAP Diversity Plus: CASM3C Assay for Urokinase-type plasminogen activator receptor (uPAR) Biomarker Activity (AID 2283054).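 Note: cell-surface uPAR protein level quantified by ELISA.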 The settings on record: primary human coronary artery smooth muscle cells; actives raise or lower the signal.

Read-out in test [4]: Vascular cell adhesion molecule 1 (VCAM1), VCAM1 (gene 7412)
Kind of test: BSK_CASM3C_VCAM1: BioMAP Diversity Plus: CASM3C Assay for Vascular cell adhesion molecule 1 (VCAM1) Biomarker Activity (AID 2283055).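 Note: VCAM-1 protein level quantified by ELISA on the cells.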 To be noted: primary human coronary artery smooth muscle cells; actives raise or lower the signal.

Read-out in test [5]: Collagen III, COL3A1 (gene 1281)
Kind of test: BSK_hDFCGF_CollagenIII: BioMAP Diversity Plus: hDFCGF Assay for Collagen III Biomarker Activity (AID 2283056). The settings on record: primary human foreskin fibroblasts; actives raise or lower the signal. An outline of the steps: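 Human foreskin fibroblast primary cultures sampled 24 h after dosing; Collagen III quantified by ELISA. Signal fitted bidirectionally against DMSO baseline.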

Read-out in test [6]: Epidermal growth factor receptor (EGFR), EGFR (gene 1956)
Kind of test: BSK_hDFCGF_EGFR: BioMAP Diversity Plus: hDFCGF Assay for Epidermal growth factor receptor (EGFR) Biomarker Activity (AID 2283057). To be noted: primary human foreskin fibroblasts; actives raise or lower the signal. An outline of the steps: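 ELISA readout of EGFR on human dermal fibroblasts (primary foreskin cells), 24 h post-dosing; bidirectional curve fit vs DMSO baseline, gain or loss of signal scored.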

Read-out in test [7]: Interleukin-8 (IL8), CXCL8 (gene 3576)
In words: BSK_hDFCGF_IL8: BioMAP Diversity Plus: hDFCGF Assay for Interleukin-8 (IL8) Biomarker Activity (AID 2283058). The settings on record: primary human foreskin fibroblasts; actives raise or lower the signal. An outline of the steps: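 Primary human foreskin fibroblasts (hDFCGF system) dosed with chemical; IL-8 measured by ELISA 24 hours later. Bidirectional curve fitting relative to DMSO baseline; cytotoxicity tracked in parallel cultures by SRB total protein staining.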

Test [8] is described as follows: BSK_hDFCGF_Proliferation: Cell Proliferation Assessment in the BioMAP Diversity Plus: hDFCGF Assay (AID 2283059).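 Note: curves fitted for both rise and fall of signal versus DMSO baseline.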 To be noted: primary human foreskin fibroblasts. A digest of the protocol:
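This proliferation readout used SRB total-protein staining of human foreskin fibroblasts […], normalized to DMSO with bidirectional curve fitting.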

Read-out in test [9]: Macrophage colony-stimulating factor (MCSF), CSF1 (gene 1435)
Kind of test: BSK_hDFCGF_MCSF: BioMAP Diversity Plus: hDFCGF Assay for Macrophage colony-stimulating factor (MCSF) Biomarker Activity (AID 2283060). To be noted: primary human foreskin fibroblasts; actives raise or lower the signal. An outline of the steps:
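Human foreskin fibroblast primary cultures; M-CSF measured by ELISA 24 hours after chemical dosing. Bidirectional fitting relative to DMSO, with overt cytotoxicity tracked by parallel SRB total-protein staining (0.1% SRB, 10% TCA fixation, 560 nm).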

Test [10] in a line: BSK_hDFCGF_SRB: Viability Assessment in the BioMAP Diversity Plus: hDFCGF Assay (AID 2283061).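 Note: cells exposed to compound for 24 h before the read.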 To be noted: primary human foreskin fibroblasts. An outline of the steps: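 Human foreskin fibroblasts in 96-well plates were treated 24 h. Total protein was measured by 0.1% SRB staining after 10% TCA fixation, read at 560 nm. Data were fitted bidirectionally against DMSO.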
Read-out in test [11]: TIMP metallopeptidase inhibitor 1 (TIMP1), TIMP1 (gene 7076)
In words: BSK_hDFCGF_TIMP1: BioMAP Diversity Plus: hDFCGF Assay for TIMP metallopeptidase inhibitor 1 (TIMP1) Biomarker Activity (AID 2283062). To be noted: primary human foreskin fibroblasts; actives raise or lower the signal. An outline of the steps: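 Human foreskin fibroblast primary cultures dosed for 24 h; secreted/surface TIMP-1 quantified by ELISA. Bidirectional curve fitting against DMSO baseline; cytotoxicity tracked in parallel cultures by SRB total-protein staining.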

Read-out in test [12]: Monokine induced gamma interferon (MIG), CXCL9 (gene 4283)
Kind of test: BSK_hDFCGF_MIG: BioMAP Diversity Plus: hDFCGF Assay for Monokine induced gamma interferon (MIG) Biomarker Activity (AID 2283063). To be noted: primary human foreskin fibroblasts; actives raise or lower the signal. An outline of the steps: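 MIG/CXCL9 measured by ELISA 24 h after dosing primary human skin fibroblasts. Activity fitted in both directions against DMSO controls. Cytotoxicity was checked in parallel cultures by SRB staining read at 560 nm.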

Read-out in test [13]: Matrix Metallopeptidase 1 (MMP1), MMP1 (gene 4312)
Kind of test: BSK_hDFCGF_MMP1: BioMAP Diversity Plus: hDFCGF Assay for Matrix Metallopeptidase 1 (MMP1) Biomarker Activity (AID 2283064). To be noted: primary human foreskin fibroblasts; actives raise or lower the signal. An outline of the steps:
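MMP1 levels quantified by ELISA 24 h after dosing human dermal fibroblast cultures, with parallel SRB total-protein staining for overt cytotoxicity. Data fitted in both directions against DMSO baseline.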

Read-out in test [14]: Vascular cell adhesion molecule 1 (VCAM1), VCAM1 (gene 7412)
In words: BSK_hDFCGF_VCAM1: BioMAP Diversity Plus: hDFCGF Assay for Vascular cell adhesion molecule 1 (VCAM1) Biomarker Activity (AID 2283065).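 For AC50: VCAM-1 protein level quantified by ELISA after 24 h chemical exposure.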 To be noted: primary human foreskin fibroblasts; actives raise or lower the signal. A digest of the protocol:
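Human foreskin fibroblast primary cells dosed with chemical, VCAM-1 measured by ELISA at 24 h. Bidirectional curve fitting relative to DMSO as negative control/baseline.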

Read-out in test [15]: Plasminogen activator inhibitor-1 (PAI1), SERPINE1 (gene 5054)
In words: BSK_hDFCGF_PAI1: BioMAP Diversity Plus: hDFCGF Assay for Plasminogen activator inhibitor-1 (PAI1) Biomarker Activity (AID 2283066). The settings on record: primary human foreskin fibroblasts; actives raise or lower the signal. An outline of the steps: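 ELISA readout of PAI-1 from primary human skin fibroblast cultures, 24 h after compound addition. Gain or loss of signal was fitted bidirectionally against DMSO baseline.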

Read-out in test [16]: Intercellular Adhesion Molecule 1 (ICAM1), ICAM1 (gene 3383)
In words: BSK_KF3CT_ICAM1: BioMAP Diversity Plus: KF3CT Assay for Intercellular Adhesion Molecule 1 (ICAM1) Biomarker Activity (AID 2283067). The settings on record: primary human keratinocytes with fibroblasts; actives raise or lower the signal. An outline of the steps:
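Human keratinocyte–foreskin fibroblast co-culture was treated for 24 h. Cell-surface ICAM-1 was quantified by ELISA, fitted bidirectionally relative to DMSO. Cytotoxicity was checked in parallel cultures by SRB total-protein staining.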

Read-out in test [17]: Interferon-gamma inducible Protein 10 (IP10), CXCL10 (gene 3627)
In words: BSK_KF3CT_IP10: BioMAP Diversity Plus: KF3CT Assay for Interferon-gamma inducible Protein 10 (IP10) Biomarker Activity (AID 2283068). To be noted: primary human keratinocytes with fibroblasts; actives raise or lower the signal. An outline of the steps: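 Signal is secreted/surface IP-10 by ELISA in a human primary skin co-culture of keratinocytes and foreskin fibroblasts, taken 24 h post-dosing; DMSO served as negative control.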

The nature of test [18]: BSK_KF3CT_SRB: Viability Assessment in the BioMAP Diversity Plus: KF3CT Assay (AID 2283069).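 Note: total protein by sulforhodamine B staining as a cytotoxicity measure.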 To be noted: primary human keratinocytes with fibroblasts. An outline of the steps:
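Cytotoxicity was gauged by SRB staining (0.1% SRB, 10% TCA fixation, 560 nm) of parallel cultures at 24 h. The cells were primary human skin keratinocytes co-cultured with fibroblasts, and activity was fitted in both directions against DMSO.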

Read-out in test [19]: Interleukin-1 alpha (IL1a), IL1A (gene 3552)
In words: BSK_KF3CT_IL1a: BioMAP Diversity Plus: KF3CT Assay for Interleukin-1 alpha (IL1a) Biomarker Activity (AID 2283070). To be noted: primary human keratinocytes with fibroblasts; actives raise or lower the signal. A digest of the protocol:
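IL-1a was detected by ELISA 24 h after chemical treatment of a co-culture of human skin keratinocytes and foreskin fibroblasts. Gain or loss of signal was fitted against the DMSO baseline.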

Read-out in test [20]: TIMP metallopeptidase inhibitor 2 (TIMP2), TIMP2 (gene 7077)
Kind of test: BSK_KF3CT_TIMP2: BioMAP Diversity Plus: KF3CT Assay for TIMP metallopeptidase inhibitor 2 (TIMP2) Biomarker Activity (AID 2283071). The settings on record: primary human keratinocytes with fibroblasts; actives raise or lower the signal. A digest of the protocol:
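ELISA readout of TIMP-2 in keratinocyte plus foreskin fibroblast co-cultures (human skin primary cells), 24 h post-dose. Gain or loss of signal fitted relative to DMSO.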

In the case of `CC#C[C@]1(O)CC[C@H]2[C@@H]3CCC4=CC(=O)CCC4=C3[C@@H](c3ccc(N(C)C)cc3)C[C@@]21C`, the outcome in [1], in test [2], in test [4], in test [6], in test [7] and in test [9] was inactive. The outcome in test [11], in test [12], in test [14], in test [17], in test [18] and in [19] was inactive. Besides, the outcome in [20] was inactive. The AC50 (in general, the concentration at which the activity in the assay is half-maximal) in [3] is 30.6 µM (active); in test [5] it was 12.9 µM (active); in [8], 26.6 µM (active); in test [10], 20 µM (active); in test [13], 26.1 µM (active); in test [15], 11.2 µM (active). For the same compound, the AC50 in [16] is 20 µM (active).
As to `CC(C)(C)c1cccc(C(C)(C)C)c1O`, the AC50 was 20 µM (active) in test [1]; 37.8 µM (active) in test [2]; 35.9 µM (active) in test [5]; 36.8 µM (active) in test [7]; 35 µM (active) in test [8]; 31 µM (active) in [9]. For the same compound, the AC50 was 35.7 µM (active) in test [10]; 36.3 µM (active) in test [11]; 34.9 µM (active) in test [12]; 35.5 µM (active) in test [14]; 36.6 µM (active) in test [15]; 37.9 µM (active) in test [16]. Further, the half-maximal activity concentration (AC50) in test [17] is 37.5 µM (active); in test [18], 33.8 µM (active); in test [19], 31 µM (active); in [20] it was 37.1 µM (active). The result in test [3], in test [4] and in test [6] was inactive.
Turning to `CCCOc1sc(C(=O)N2CCC(c3cc(CN)ccc3F)CC2)c(C)c1Br`, the AC50 is 10.8 µM (active) in [1]; 10.4 µM (active) in test [2]; 8.94 µM (active) in [3]; 18.6 µM (active) in test [4]; 7.98 µM (active) in test [5]; 5.12 µM (active) in test [6]. The half-maximal activity concentration (AC50) in [7] was 7.73 µM (active); in [8], 3.1 µM (active); in test [9], 6.92 µM (active); in test [10], 6.53 µM (active); in test [11] it was 10.6 µM (active); in [12] it was 9.21 µM (active). Besides, the AC50 is 10.3 µM (active) in [13]; 9.91 µM (active) in test [14]; 6.22 µM (active) in test [15]; 10.6 µM (active) in test [16]; 7.07 µM (active) in test [17]; 5.28 µM (active) in [18]. For the same compound, the AC50 in test [19] was 10.6 µM (active); in test [20] it was 9.6 µM (active).
Consider `CC(C)CCCCCCOC(=O)CCCCC(=O)OCCCCCCC(C)C`, for which the result in [1], in [2], in [3], in test [4], in [5] and in test [6] was inactive. In addition, the result in test [7], in test [8], in test [9], in test [10], in test [11] and in test [12] was inactive. Moreover, the result in [14], in test [15], in test [16], in [17], in test [18] and in [19] was inactive. In addition, the outcome in test [20] was inactive.
Take `O=C(OCCOCCOC(=O)c1ccccc1)c1ccccc1`: the outcome in test [1], in test [2], in test [3], in [4], in test [5] and in test [6] was inactive. Moreover, the result in test [7], in test [8], in [9], in test [10], in test [11] and in [12] was inactive. In addition, the outcome in [13], in test [14], in test [15], in test [16], in test [17] and in test [18] was inactive. In addition, the outcome in [19] and in test [20] was inactive.
